CHOP inh = inhibitors of CHOP induction in ER stress response; CHO-K1 CHOP-promoter luciferase, tunicamycin-induced, 15-18 h; inhibition, % at 10 µM; 220,000 compounds, 3.8% hits;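 active = compounds that reduced the stress-induced luciferase reporter signal by more than about 70% of percent inhibition, limit read from the data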;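 also: 0% = tunicamycin plus vehicle and 100% = wells without tunicamycin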
Arbovirus anti = antivirals against arbovirus infection. inhibition, % at 10 µM. arbovirus infection cell-based antiviral screen. 200,000 compounds, 0.37% hits; in the data active = inhibition above about 30%
L major viab = reduces viability of Leishmania major promastigotes. resazurin fluorescence viability. inhibition, % at 10 µM. 200,000 compounds, 9% hits. AID 1063; in the data active = inhibition above about 50%;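 also: promastigotes grown with compound for 44 hours at 28 °C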
WT yeast gro inh = growth inhibition of WT yeast, mitochondrial fusion screen; mitochondrial fusion phenotypic screen, WT strain; inhibition, % at 10 µM; 190,000 compounds, 2.1% hits; AID 1362; in the data active = inhibition above about 58%; tested in S. cerevisiae
* = called active by the depositor; nt = no result shown. The list is not random: actives were taken first. Their share in the collection is about 12%.

SMILES | CHOP inh | Arbovirus anti | L major viab | WT yeast gro inh
O=C(CCN1CCC(c2ccccc2)C1)c1cccs1 (stereo not given) | -34.2 | -6.9 | 71.5* | -13.7
S=c1nc(-c2ccccc2)n(CCCn2ccnc2)c2c1CCCC2 | 24.5 | 2.7 | -8.2 | 10.3
Cc1ccc(S(=O)(=O)CCC(=O)OC(C)C(=O)c2c(C)[nH]c3ccccc23)cc1 (stereo not given) | 26.2 | 2.7 | 6.9 | -17.0
CCOc1ccc(S(=O)(=O)N(CC(=O)NC2CCCCC2C)Cc2ccco2)cc1 (stereo not given) | 35.3 | -12.0 | 87.0* | 27.9
CC1CC2(CCCCC2)Nc2ccc3ccccc3c21 (stereo not given) | -22.7 | -1.7 | 8.3 | 44.5
CC(C)c1ccc(NC(=O)Cn2cccc2C2=NC(c3ccccc3)CO2)cc1 (stereo not given) | 29.6 | -4.3 | 86.8* | 7.3
O=C(NCc1ccccc1)C1=C[C@H](c2ccc(C(F)(F)F)cc2)C[C@H](OCc2ccc(CO)cc2)O1 | 36.0 | -12.1 | 14.5 | 33.7
CCCCCCCCCCCCCCCC(O)C(N)CO (stereo not given) | nt | -44.4 | 100.5* | 27.1
Nc1nc(NCc2ccco2)nc(Nc2cccc(F)c2)c1[N+](=O)[O-] | 19.1 | nt | nt | nt
Cn1c(NC(=O)c2ccccc2)c(-c2ccccn2)c(=O)c2ccccc21 | -18.3 | -2.4 | -1.5 | 7.8
O=C(c1cc2ccccc2cc1OCC(O)CN1CCCCC1)N1CCCCC1 (stereo not given) | -19.2 | -4.8 | -0.2 | -15.6
Cc1ccsc1/C=N/n1c(-c2cc(-c3ccccc3)n[nH]2)n[nH]c1=S | -0.3 | nt | nt | nt
Cn1c(=O)[nH]c(=O)c2c1nc(N1CCNCC1)n2Cc1cccc2ccccc12 | 18.7 | 3.3 | 82.7* | -7.2
O=C1c2ccccc2CCC12N=NCC2c1ccc(Br)cc1 (stereo not given) | 64.8 | 0.7 | -7.5 | 68.2*
Cc1ccc(C(=O)OCC(=O)c2c[nH]c3ccccc23)cc1 | 11.3 | 7.1 | 1.6 | 4.1
CC1CC(C)CN(CC(C)(C)NS(=O)(=O)c2ccc(Cl)cc2)C1 (stereo not given) | 93.8* | -2.2 | 95.2* | 10.0
O/N=C(\c1ccc(Cl)cc1)c1cc2ccccc2o1 | 85.4* | -34.2 | 4.6 | -2.0
C=CCSc1nc(C)c2cc(C)cc(C)c2n1 | 95.9* | 1.4 | -2.4 | 30.6
COc1ccc2c(C)nc(Nc3nc(C)cc(=O)[nH]3)nc2c1 | nt | nt | 100.3* | nt
O=C(NC1CC1)C1CCN(C2CCN(C(=O)Cc3ccc4c(c3)OCO4)CC2)CC1 | -0.1 | -0.8 | -1.9 | -4.7
CC1CCCCN1C(=O)Cn1cc(/C=C2/C(=O)Nc3ccccc32)c2ccccc21 (stereo not given) | 56.0 | -19.9 | 19.0 | 95.6*
COc1ccccc1N(C)S(=O)(=O)c1ccc(C(=O)Nc2nc(C)cs2)cc1 | 36.5 | -6.9 | 98.6* | 8.1
CCn1ncc(Br)c1C(=O)Nc1ccc(F)c([N+](=O)[O-])c1 | -24.5 | 6.2 | 19.5 | -9.5
CC(C)c1ccc(-c2csc(NC(=O)c3cccs3)c2C(=O)O)cc1 | -1.7 | 41.4* | 0.6 | 4.9
O=c1/c(=C\c2ccc(F)cc2)sc2n1CCCN=2 | -8.8 | 0.9 | -1.9 | 8.1
SMILES | CHOP inh | Arbovirus anti | L major viab | WT yeast gro inh
BrC(=C\c1ccccc1)/C=N/N1CCN(c2ccccn2)CC1 | 6.8 | 3.5 | -6.4 | -28.1
CCCc1[nH]nc2c1C(c1cn[nH]c1-c1ccc(F)cc1)C(C#N)=C(N)O2 (stereo not given) | 58.9 | 7.6 | 73.1* | 11.8
CN(C)CC/C=C1/c2ccccc2Sc2ccc(Cl)cc21 | 4.2 | nt | nt | nt
CCCCCNC1=CC(=O)CC(c2ccccc2)C1 (stereo not given) | 13.1 | -17.9 | 13.1 | 41.4
N#Cc1c2c(c(NCc3ccco3)n3c1nc1ccccc13)CCC2 | 28.7 | -12.0 | 8.5 | -5.0
CC(=O)Nc1ccc(N(CC(O)Cn2c3ccccc3c3ccccc32)S(=O)(=O)c2ccc(C)cc2)cc1 (stereo not given) | 41.8 | -23.3 | 61.8* | -12.0
Cc1ccc(S(=O)(=O)N2c3ccccc3CC2C)cc1 (stereo not given) | 3.1 | -11.7 | 12.2 | -3.0
Cc1ccc(S(=O)(=O)N2Cc3ccccc3CC2C(=O)Nn2cnnc2)cc1 (stereo not given) | 19.4 | 0.6 | 0.7 | 9.6
COc1ccc(NC(=O)c2ccc(NC(=O)CN(C)CC(=O)Nc3c(C)cccc3C)cc2)cc1 | 0.3 | nt | nt | nt
COC(=O)c1ccc(N)c(N=CC2=C(O)CC(C)(C)CC2=O)c1 | 42.5 | -5.9 | -2.2 | 10.0
CCOC(=O)COc1ccc(C2CC(C)=NN2c2ccccc2)cc1 (stereo not given) | 22.2 | 0.9 | 1.4 | -16.3
CCCn1c(O)c(N=NC(=O)c2ccco2)c2ccccc21 | 6.3 | 3.2 | 67.8* | 45.7
COc1cccc(/C=N/NC(N)=S)c1OCc1cccc(Cl)c1 | 35.0 | 0.7 | 69.9* | -7.8
CCCCCC(=O)NNC1=NCC(Cc2cccc(Cl)c2)S1 (stereo not given) | 9.3 | 2.6 | 6.1 | 8.8
Cc1cc(C)c2cc(CN(CCN(C)C)C(=O)Nc3ccccc3Cl)c(=O)[nH]c2c1 | 15.2 | -25.2 | 58.3* | 6.7
O=C(CCc1nc2cccnc2n1Cc1ccccc1)NCCc1ccc(Cl)cc1 | 30.5 | -2.2 | 5.9 | -24.8
CC1(C)CC(=O)C(C=NCCN2CCN(C3CC(=O)N(c4ccc(Br)cc4)C3=O)CC2)=C(O)C1 (stereo not given) | 9.2 | 2.1 | 3.0 | -4.7
Cc1[nH]nc2c1C(c1ccc3c(c1)OCO3)C(C#N)=C(N)O2 (stereo not given) | 7.4 | 2.9 | 34.8 | -0.8
Cc1ccccc1Nc1nnc(SCC(=O)N(C)C2CCS(=O)(=O)C2)s1 (stereo not given) | 23.3 | -2.0 | 41.9 | -8.1
c1ccc(Cc2nc(-c3ccccn3)no2)cc1 | -17.7 | -9.0 | -8.1 | -3.8
CNC(=S)NCCN1CCOCC1 | 1.3 | -8.6 | 50.6* | -14.5
Cc1cc(N=Cc2c(O)n(-c3ccc(C)c(C)c3)c(=O)c3ccccc23)no1 | 67.2 | -11.8 | 54.4* | 1.7
N#Cc1cc(Sc2ccccn2)c(Sc2ccccn2)cc1C#N | 10.3 | -9.4 | 3.8 | 4.6
COC(=O)C1=C(C)NC(=S)NC1c1ccco1 (stereo not given) | -13.5 | 1.1 | -2.5 | -4.7
COc1ccc(NC(=O)c2cccc(S(=O)(=O)N3CCc4ccccc43)c2)cn1 | 24.4 | 5.6 | 94.1* | 28.3
SMILES | CHOP inh | Arbovirus anti | L major viab | WT yeast gro inh
COc1cc(C2N(C)CCC3(OCCO3)C2(C)C)cc(OC)c1OC (stereo not given) | 3.8 | 3.5 | 57.9* | -11.4
CC(C)=CCC/C(C)=C/Cc1c(O)ccc(C(=O)/C=C/c2ccc(O)cc2)c1O | 85.8* | -40.5 | 4.1 | 94.8*
O=C(COC(=O)CC(c1ccccc1)c1ccccc1)NCc1ccc(Cl)cc1 | 21.5 | 4.8 | 68.8* | 63.4*
O=C(NCCSc1ccc(Cl)cc1)c1ccc(CN2CCOCC2)cc1 | -6.8 | -5.5 | 38.2 | -19.6
O=C(N/N=C/c1cc([N+](=O)[O-])ccc1O)C1CCCCC1 | 45.4 | -25.0 | 97.2* | 7.0
CCC(CC)C(=O)Nc1cc(C)c2c(=O)oc3ccccc3c2n1 | 78.6* | 1.9 | 25.3 | 6.0
C=CCNC(=S)NNC(=O)COc1ccc(Cl)cc1Cl | 5.8 | -0.8 | -5.0 | 67.8*

Screening results (PubChem)
